Screening data (PubChem BioAssay)
The entries come from a sample that favours hits as a whole.
Shiga inhibitor: A qHTS for Small Molecule Inhibitors of Shiga Toxin. Vero cells, Shiga toxin protein synthesis inhibition reporter. AID 2315, 2010. actives 9.2% (n = 290,000). inhibition, % at 38.7 µM; in the data active means inhibition mostly above about 28%, no sharp cut-off; inactive means mostly below about 43%; further: 0% is about no effect
RE007 growth inh: qHTS Assay for Inhibitors of the HIV-1 protein Vpr; S. pombe RE007 Vpr strain, BacTiter-Glo ATP luminescence, 24 h; Potency, µM (series often up to 92.2 µM), without a hit: at the highest dose activity change, negative = less growth, usual class: inhibitors; actives 0.21% (n = 360,000); active means well fitted falling curve with a large enough effect; inconclusive means small, poorly fitted or top-dose-only effect; inactive means no such curve, though single readings can be large or run the other way; further: potency means the concentration at half of the fitted maximal effect; on the % scale 0 is the no-effect control and ±100 the full control effect; nearly all actives have a fitted effect of over 50% in size
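Fission yeast RE007 carrying one integrated HIV-1 vpr copy, seeded at OD 0.01 in PMG+AL medium with 23 nL pinned compound. Grown 24 h at 30 degrees; viability read by BacTiter-Glo luminescence after 5 min.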
TbPYK inhibitor: qHTS of Trypanosoma Brucei Inhibitors. pyruvate kinase (Trypanosoma brucei), Q57TT1. TbPYK enzyme, Kinase-Glo Plus ATP luminescence, 45 min. Potency, µM (doses to about 76.8 µM), inactives show top-dose activity, negative = inhibition, usual class: inhibitors. actives 0.12% (n = 410,000); further: potency means the concentration at half of the fitted maximal effect; on the % scale 0 is the no-effect control and ±100 the full control effect; nearly all actives have a fitted effect of over 50% in size
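TbPYK + substrate in 50 mM TEA pH 7.2, 100 mM KCl, 10 mM MgCl2, 0.05% BSA, 0.01% Tween-20; cpd pinned; ADP 130 uM final; 45 min RT; Kinase-Glo Plus 10 min; luminescence endpoint.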
LmPK inhibitor: qHTS Assay for Inhibitors of Leishmania Mexicana Pyruvate Kinase (LmPK) | purified LmPK, Kinase-Glo ATP luminescence, 1 h | Potency, µM (top dose mostly 57.5 µM), for the others: at the highest dose activity change, negative = inhibition, usual class: inhibitors | actives 0.37% (n = 290,000); further: potency means the concentration at half of the fitted maximal effect; on the % scale 0 is the no-effect control and ±100 the full control effect
Target sequence (Q27686 whole entry, looked up): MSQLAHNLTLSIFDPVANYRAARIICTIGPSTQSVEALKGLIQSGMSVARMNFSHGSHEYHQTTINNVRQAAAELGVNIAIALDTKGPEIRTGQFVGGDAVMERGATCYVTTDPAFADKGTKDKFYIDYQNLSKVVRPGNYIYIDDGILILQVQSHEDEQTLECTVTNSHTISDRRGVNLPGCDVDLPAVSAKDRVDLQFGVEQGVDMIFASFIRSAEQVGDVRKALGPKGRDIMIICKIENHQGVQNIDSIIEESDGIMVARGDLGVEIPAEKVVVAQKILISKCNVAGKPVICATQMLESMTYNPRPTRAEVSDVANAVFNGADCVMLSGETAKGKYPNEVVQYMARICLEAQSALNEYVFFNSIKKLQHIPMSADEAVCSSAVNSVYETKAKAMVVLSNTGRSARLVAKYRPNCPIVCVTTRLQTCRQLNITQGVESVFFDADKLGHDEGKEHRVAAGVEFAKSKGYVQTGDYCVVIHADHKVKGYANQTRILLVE
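ATP generated from ADP (0.1 mM) and PEP (0.5 mM) by 0.1 nM LmPK over 1 h at room temperature (pH 7.2 imidazole buffer) was detected by coupled luciferase luminescence. Values were normalized to uninhibited and no-enzyme wells.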
FBPA Giardia inh: qHTS Assay for Inhibitors of Fructose-1,6-bisphosphate Aldolase from Giardia Lamblia; Potency, µM (titrated, usually from 59.6 µM), without a hit: at the highest dose activity, negative = inhibition, actives largely listed as inhibitors; actives 0.71% (n = 290,000); AID 2451, 2010; purified Giardia FBPA; A8B2U2; further: potency means the concentration at half of the fitted maximal effect; on the % scale 0 is the no-effect control and ±100 the full control effect; nearly all actives have a fitted effect of over 55% in size
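40 nM FBPA preincubated 10 min at RT with compound (up to 57.5 uM final), then substrate plus GAPDH/TPI/NAD/arsenate coupling and diaphorase/resazurin added. Fluorescence read after 20 min at RT, 525/598 nm.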
CHX counter: Cycloheximide Counterscreen for Small Molecule Inhibitors of Shiga Toxin; cell reporter, cycloheximide protein synthesis inhibition counterscreen; max response, %; actives 12% (n = 300,000); AID 2314, 2010; in the data active means max response mostly above about 13%, no sharp cut-off; inactive means mostly below about 14%; further: read at 38.3 µM for the half of the compounds with a filed dose; 0% is about no effect
* marks the source's active call; other numbers are inactive results; i = inactive; ? = inconclusive; . = not tested or not shown; [ ] = dose if it differs, or a comment. Unless noted, the call rests on the fitted dose curve; in most records, active means well fitted curve in the direction sought with a large enough effect; inconclusive means small, poorly fitted or top-dose-only effect, or another doubt; inactive means no such curve, though single readings can be large; an effect the other way counts as inactive or inconclusive.

SMILES	Shiga inhibitor	RE007 growth inh	TbPYK inhibitor	LmPK inhibitor	FBPA Giardia inh	CHX counter
Cc1cccc(C(=O)NNC(=O)Nc2ccccc2)c1	-2	55%	4%	-14%	3%	2
COc1ccc(NC(=O)c2oc3ccccc3c2NC(=O)C23CC4CC(CC(C4)C2)C3)c(OC)c1	.	.	1%	.	.	.
Clc1ccc(Nc2ccc(NCc3ccccc3)nn2)cc1	60*	13%	5%	2%	-5%	34*
Cn1cnnc1SCc1ccc(C(=O)N/N=C(/CCC(=O)O)c2ccc(C(C)(C)C)cc2)cc1	.	24%	5%	.	.	.
CC1(C)Nc2ccccc2N(Cc2ccc([N+](=O)[O-])cc2)C1=O	-11	6%	-2%	0%	-4%	-2
COC(=O)c1ccccc1NC(=O)c1ccc2c(c1)OCCCO2	30	-14%	0%	-6%	.	22*
Cc1cc(C)cc(N=c2c([N+](=O)[O-])nn(-c3ccc4c(c3)OCCO4)n2O)c1	18	3%	1%	0%	-19%	17*
COc1cccc(/C=N/NC(=O)C(=O)N/N=C/c2cccc(OC)c2O)c1O	-9	5%	2%	-2%	13%	9
Nc1nnc(SCc2ccc([N+](=O)[O-])cc2)s1	22	8%	-6%	-4%	-6%	8.0*
NC(=O)c1ncn([C@@H]2O[C@H](CNCc3ccc(-c4cc(C(F)(F)F)ccc4Cl)o3)[C@@H](O)[C@H]2O)n1	.	1%	1%	.	.	.
CNC(=O)COC(=O)c1ccccc1Nc1ccccc1	118*	11%	4%	-3%	-1%	17*
COc1cccc(C(Nc2ccccn2)c2c(NC(=O)c3ccco3)sc(C)c2C)c1 (configuration not stated)	6	-5%	-10%	5%	3%	1
O=C(Nc1cccc(Cl)c1)N1CCc2ccccc2C1	35*	-12%	1%	-2%	-4%	34*
COc1ccccc1C1OC(=O)CC1C(=O)OC[C@@H]1CCCN2CCCCC12 (some centres not stated)	.	.	.	.	4%	.
CN(C)c1ccc(NC(=O)CSc2nc(N)c(C(=O)Nc3ccc(N(C)C)cc3)s2)cc1	65	-6%	-7%	-2%	-3%	31*
COc1cc(/C=C(\CC(=O)O)c2nc3ccccc3s2)ccc1OCC(=O)Nc1ccccc1F	.	38%	8%	.	.	.
CSCCC(NC(=O)c1cc(S(=O)(=O)N2CCOCC2)ccc1C)c1nc2ccccc2[nH]1 (configuration not stated)	.	-18%	-1%	.	.	.
Cc1ccc(C(=O)c2cn(Cc3c(F)cccc3Cl)c3nc(C)ccc3c2=O)cc1	.	.	5%	.	.	.
COc1ccc(CNC(=O)c2ccc(CNc3c(NC4CCCCC4)c(=O)c3=O)cc2)cc1	36	-1%	1%	0%	3%	46*
CCN=c1sc(C(=O)NCCc2ccccc2)cc(=O)n1CC	97*	-6%	-12%	3%	2%	47*
Cc1ccc(C(=O)Nc2ccccc2C(=O)N2CCCC(C)C2)cc1 (configuration not stated)	-9	-1%	-10%	5%	4%	1
CCC(=O)Nc1ccc(S(=O)(=O)NCc2ccco2)cc1	-9	18%	0%	-3%	4%	-7
CCCC(=O)Nc1nnc(SCC(=O)NCc2cccs2)s1	13	1%	-8%	-5%	1%	-3
O=C1/C(=C/c2ccco2)SC(=S)N1CCC(=O)N1CCCCC1CCO (configuration not stated)	16	-10%	-21%	14%	.	11*
COc1ccc2[nH]cc(C(=O)CN3CCCCC3)c2c1	3	3%	-7%	0%	3%	27*
Cc1ccc(-c2csc(NC(=O)c3ccc(F)cc3)c2C(=O)O)cc1	94*	5%	-1%	0%	1%	40*
CC(C)(C)c1ccc(C(=O)NNC(=O)C(=O)N2CCCCC2)cc1	39*	-9%	-15%	-3%	2%	17*
Cc1ccc(Nc2nc3ccccc3[nH]2)nc1	53*	22%	1%	5%	5%	26*
C=CCNCCCOc1ccc(C)cc1Br	65*	5%	4%	-3%	-9%	27*
